This is a sample that favours compounds with a hit; in the whole collection about 2.2% have one here.
Cardio protect – cardioprotection against H2O2-induced cell death, primary screen, uHTS, H9c2 cells, ATPLite luminescence; H9c2 cardiomyocytes, H2O2 injury protection, 2 h; protection from H2O2 cell death, % at 20 µM; 0.63% of 360,000 active; AID 588492, 2011;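 active = compounds giving at least 50% protection of heart cells from peroxide-induced death in the single-dose screen, raw or plate-pattern-corrected value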;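 also: 0% = DMSO wells with peroxide and 100% = DMSO wells without peroxide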
iPSC survival up – enhancers of single-cell hiPSC survival, primary screen, ATPlite luminescence; 0.044% of 360,000 active; AID 602274, 2012; 100% = ROCK inhibitor wells, 0% = DMSO; survival enhancement, % at 20 µM; in the data active = survival enhancement above about 18%;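 also: cells exposed to compounds for 16 hours before the ATP read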
Myeloid diff MLP – induction of myeloid progenitor differentiation, primary screen, cell-based, flow cytometry, MLPCN library | ER-HoxA9 myeloid progenitors, lysozyme-GFP differentiation | calls only at 10 µM | 1% of 360,000 active | AID 624256, 2012;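 active = normalized GFP-positive differentiation at or above the plate's own cutoff, the solvent-only control mean plus 3 SD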;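 also: cells exposed to compound for four days before flow analysis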
beta cell repl – inducers of MIN6 beta-cell proliferation, primary screen, ATP luminescence, uHTS; MIN6 cells proliferation, ATPlite luminescence, 48 h; cells starved in 0.2% serum; 100% = growth in 10% serum; proliferation, % at 10 µM; 0.29% of 330,000 active; AID 2380, 2010;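 active = compounds whose signal lies at least 3.5 SD above the mean of all wells on their plate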;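 also: 0% = DMSO-treated cells in low-serum medium and 100% = 10% serum control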
ABCB6 inh 2 – ABCB6 transporter inhibitors, primary screen, K562-ABCB6 cells, flow cytometry, MLPCN library; ATP-binding cassette sub-family B member 6 (Homo sapiens), Q9NP58; K562-ABCB6 porphyrin accumulation, 1 h; stronger effect = lower value; fluorescence ratio to DMSO, % at 10 µM; 0.19% of 360,000 active; AID 602162, 2011;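 active = fluorescence ratio to DMSO below 75%, the collection mean minus 3 SD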;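 also: signal is porphyrin accumulated inside mitochondria; 100% equals median channel fluorescence of DMSO control wells; lower ratio means ABCB6 inhibition with less porphyrin fluorescence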
Target sequence (Q9NP58 whole entry, looked up): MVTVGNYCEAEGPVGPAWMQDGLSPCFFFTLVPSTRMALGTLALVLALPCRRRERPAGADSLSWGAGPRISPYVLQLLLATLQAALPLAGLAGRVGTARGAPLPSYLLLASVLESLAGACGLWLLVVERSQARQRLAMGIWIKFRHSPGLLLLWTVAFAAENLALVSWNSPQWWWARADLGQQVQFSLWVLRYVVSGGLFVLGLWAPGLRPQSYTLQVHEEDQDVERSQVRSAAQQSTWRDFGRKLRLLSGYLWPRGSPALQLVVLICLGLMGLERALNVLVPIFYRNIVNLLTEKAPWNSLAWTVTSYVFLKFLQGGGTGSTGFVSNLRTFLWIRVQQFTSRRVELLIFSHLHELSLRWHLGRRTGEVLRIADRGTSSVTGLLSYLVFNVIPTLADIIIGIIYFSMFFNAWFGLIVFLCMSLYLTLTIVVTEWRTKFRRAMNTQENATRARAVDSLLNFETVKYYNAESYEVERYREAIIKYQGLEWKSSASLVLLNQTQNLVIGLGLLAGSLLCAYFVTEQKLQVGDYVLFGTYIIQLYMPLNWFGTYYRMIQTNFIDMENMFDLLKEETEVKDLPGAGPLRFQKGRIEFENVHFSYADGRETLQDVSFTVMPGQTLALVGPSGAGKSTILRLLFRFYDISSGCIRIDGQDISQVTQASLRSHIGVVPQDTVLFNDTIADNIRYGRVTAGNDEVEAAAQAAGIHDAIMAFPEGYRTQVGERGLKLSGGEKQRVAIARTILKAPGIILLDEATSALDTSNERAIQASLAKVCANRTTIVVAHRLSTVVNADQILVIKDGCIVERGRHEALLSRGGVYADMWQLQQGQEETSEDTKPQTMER
Active calls of the source: *; i = inactive; ? = inconclusive; . = no result shown; + = active, no number; ! = a repeat was not active.

SMILES	Cardio protect	iPSC survival up	Myeloid diff MLP	beta cell repl	ABCB6 inh 2
COc1ccc(C(Nc2cc(C)ccn2)c2ccc3ccc(C)nc3c2O)cc1 (centres undefined)	62*	0	i	-6	94
Nc1cccc(N2C(=O)c3cccc4c(N)ccc(c34)C2=O)c1	16	2	+	4	148
C/C=C\C=C\C(=O)Nc1cccc(C2=NOC3(C2)C[C@H](C(N)=O)N(C(=O)c2ccccc2C(=O)c2ccccc2)C3)c1 (some centres undefined)	.	.	.	-4	.
C=CCn1c(COc2ccccc2)nnc1SCC(=O)N/N=C/c1cc(Cl)ccc1O	86*	4	i	-1	108
CC1CNCCN1S(=O)(=O)c1cccc2cnccc12 (centres undefined)	-27	20*!	i	-4	102
Cc1ccnc(NC(c2ccccc2)c2ccc3cccnc3c2O)c1 (centres undefined)	41	-4	i	.	100
O=C(Cn1c(CN2CCCCC2)nc2ccccc2c1=O)Nc1ccccc1	6	-1	i	0	102
COc1ccc(N2CCN(C(=O)CN(C)S(=O)(=O)c3ccc4c(c3)c(=O)n(C)c(=O)n4C)CC2)cc1	-5	0	i	-1	100
Nc1c(C(=O)N/N=C/c2cccnc2)oc2nc(-c3ccco3)cc(-c3ccco3)c12	77*	0	i	-3	99
C/C=C/C1=CC(=O)C[C@H](c2ccc3c(c2)OCO3)C1	-4	1	i	-1	101
Cc1ccc(NC(=O)c2cc(=O)c3ccccc3o2)cc1S(=O)(=O)N1CCOCC1	60*	-1	i	0	91
CCOC(=O)C1CCCN(C(=O)c2cccc3ccccc23)C1 (centres undefined)	-2	1	i	2	106
COc1cccc(-c2nc(CS(=O)(=O)CC(=O)NCc3ccc(Cl)cc3)c(C)o2)c1	-1	-4	i	-2	79
Cc1ccc(-c2nnc(N3CCN(C(=O)COc4cccc(C)c4)CC3)c3ccccc23)cc1	17	0	+	-4	99
Cc1cc(C=C2C(=O)c3ccccc3C2=O)c(C)n1-c1ccc(Cl)cc1	-6	-1	i	.	116
Cc1ccc(-c2csc3ncnc(Nc4ccc(C(=O)O)cc4)c23)cc1	-2	0	i	1	96
COc1ccccc1C1CCN(Cc2ccc(Cl)c(Cl)c2)CC1	-8	4	i	-7	92
COc1ccccc1CNCC(=O)Nc1cc(S(=O)(=O)N2CCOCC2)ccc1Cl	0	0	i	-4	96
Cc1[nH]c2ccc(C(C)C)cc2c1CC(=O)O	-6	0	i	-1	101
Cc1ccccc1OCC(=O)Nc1c2c(nn1C(C)(C)C)CS(=O)(=O)C2	9	0	+	0	103
CCSc1nnc2ccc(-c3ccc(OC)c(OC)c3)nn12	2	0	+	-1	98
O=C(Nc1cccnc1)c1c(O)c2cccc3c2n(c1=O)CC3	-8	-1	i	-1	103
Cc1cnc(C(=O)OCC(=O)c2ccccc2)cn1	6	0	i	-2	88
Cc1nnc(SCC(=O)NNC(=O)c2ccccc2)n1N	-1	0	i	-4	97
CC(=O)Oc1ccccc1/C=C1\CCOC1=O	-1	1	i	-2	97
SMILES	Cardio protect	iPSC survival up	Myeloid diff MLP	beta cell repl	ABCB6 inh 2
Cn1c(/C=N/NC(=O)c2ccccc2)nc2ccccc21	65*	0	i	-3	93
CC1(C)Cc2c(c(N3CCOCC3)nc3sc4c(NN)ncnc4c23)CS1	59*	-4	i	-6	94
CCOC(=O)C1=C(C)NC(C)=C(C(=O)OCCNC(=O)c2cccnc2)C1c1cccc([N+](=O)[O-])c1 (centres undefined)	69*	1	i	-3	97
Cc1ccc(-c2nc3c(C)cc(Br)cn3c2Cc2cccc(F)c2)cc1	.	1	i	.	107
COc1ccc(N(C(=O)c2cccc([N+](=O)[O-])c2)S(=O)(=O)c2cccs2)cc1	51*	-1	i	-4	94
CCCc1nnc(NC(=O)c2cc3ccccc3oc2=O)s1	29	4	i	-5	102
CC(C)c1nc(SCC(=O)c2c[nH]c3ccccc23)n[nH]1	5	0	i	0	97
COc1ccc(CN(C(=O)CN2C(=O)C(C)Oc3ccccc32)C2CCCC2)c(OC)c1 (centres undefined)	2	2	i	1	104
CC(=O)Nc1cc(-c2ccccc2)cn2c(-c3cccc(C(C)=O)c3)cnc12	51*	-1	i	.	96
O=[N+]([O-])c1ccc(-c2ccc(/C=N/Nc3nc(N4CCCCC4)nc(N4CCCCC4)n3)o2)cc1	-2	1	+	-4	i
CC(C)CC(=O)Nc1cc2c3c(c1)CCN3C(=O)CC2	4	1	+	0	100
CC(C)N(CCNC(=O)c1ccc(CS(=O)(=O)c2c(Cl)cccc2Cl)o1)Cc1ccccc1	-2	0	i	0	96
COc1cc(CC(CC(=O)O)CC(C)OCc2ccccc2)cc(OC)c1 (centres undefined)	-4	20*	i	2	97
CCOc1ccc(N=Nc2c(=O)[nH]n3c(=O)c4c([nH]c23)CCCC4)cc1	12	5	+	2	87
Cc1ccc2c(c1)N(C)/C(=C/c1cccc[n+]1CCO)S2	-13	-1	+	-4	181
CC(C)c1ccccc1NC(=O)COC(=O)c1c2c(nc3ccccc13)CCN(Cc1ccccc1)C2	66*	-3	i	-6	118
Cn1c(=O)cc(OCC(=O)NCCCN2CCN(c3cccc(Cl)c3)CC2)c2ccccc21	64*	0	?	-4	100
CCOC(=O)c1c(NC(C)=O)sc2c(OCCN(CC)CC)c(Br)ccc12	1	-1	i	-7	92
Cc1ccc(CNc2ccc3c(c2)OCO3)cc1	-15	-4	+	.	850
CCc1nc2ccc(C(=O)Nc3cccc(NS(C)(=O)=O)c3)cn2c1N(CCC(C)C)CCN(C)C	8	-1	i	.	99
COC(=O)[C@@]12CCCCN1[C@H](c1ccc(-c3ccc(OC)cc3)cc1)[C@H]1C(=O)N(C)C(=O)[C@H]12	-3	2	+	-8	94
Cc1sc2ncnc(SCC(=O)NC(=O)NCc3ccco3)c2c1C	-4	-1	+	-4	104
Cc1ccc(CNC(=O)CCc2ccc(S(=O)(=O)NCC(C)C)cc2)cc1	-9	0	i	-1	97
Cn1c(=O)c(NC2CCCCC2)c2c3c(cccc31)C(=O)c1ccccc1-2	13	-1	+	-5	529
COc1cc(N2CCCC2)c(OC)cc1/C=C(/C#N)c1cccc(F)c1	-5	0	+	.	301

Source: PubChem (several laboratories)
